Source: PubChem BioAssay
This is one part of a sample in which hits are shown more often than they occur.
RMI-FANCM inh: RMI-FANCM interaction inhibition. AID 1159607. actives 0.58% (n = 70,000). FP signal (polarization) at 33 µM. Fluorescence polarization, RMI core complex with F-MM2 peptide; hits give low values; in the data active means FP signal below about 40
Numbers without * were called inactive; ! = not confirmed by another sample.

SMILES	RMI-FANCM inh
Cc1cccn2c(=O)c3cc(C(=O)NC(C)c4ccccc4)c(=N)n(CCc4ccccc4)c3nc12 (configuration not stated)	50
Oc1c(C=C2N=c3ccccc3=N2)sc(=S)n1-c1ccccc1F	23*
N#Cc1c(=O)[nH]c(O)c2c(=N)oc3ccc(Cl)cc3c12	10*
Cn1ccc(C(=O)Nc2nc(-c3ccncc3)cs2)n1	74
COC(=O)/C(C#N)=C/c1ccc(SC)s1	32*
O=C(O)/C=C\C(=O)Nc1cccc2ccccc12	-3*
O=S(=O)(O)c1nc2ccccc2o1	61
CCn1ccc(C(=O)N(CCN2CCOCC2)c2nc3c(OC)ccc(OC)c3s2)n1	60
COc1cccc2sc(=NC(=O)c3ccc(F)cc3)n(C)c12	105
O=C(c1cccnc1Oc1ccccc1)N1CCN(C2c3ccccc3-c3ccccc32)CC1	57
CCOC(=O)c1oc2ccccc2c1NC(=O)c1ccc(S(=O)(=O)N(CC)CC)cc1	61
C=CCn1c(SCC(=O)Nc2ccc3c(c2)OCO3)nc2scc(-c3ccc(C)o3)c2c1=O	81
CC(C)(C)[C@]1(O)CCN2C[C@H]3c4ccccc4CCc4cccc(c43)[C@@H]2C1	43*!
CN1C(=O)/C(=C\C=C\c2ccccc2)SC1=S	59
CCOC(CNC(=O)NC1CC(=O)N(c2ccc(OC)c(OC)c2)C1)OCC (configuration not stated)	57
Cc1ccc(NC(=O)Cn2cnc3c(-c4ccccc4)csc3c2=O)cc1C	88
O=S1(=O)CC2C(C1)N(c1ccc(Br)cc1)C(=S)N2c1ccccc1 (configuration not stated)	63
C[C@H](CCC(=O)O)[C@H]1CC[C@H]2[C@@H]3[C@H](O)C[C@@H]4C[C@H](O)CC[C@]4(C)[C@H]3CC[C@]12C	42
O=C1Nc2ccccc2C1Cc1ccc(N=Cc2cc(Cl)cc(Cl)c2O)cc1 (configuration not stated)	37
Cc1c(Cl)cccc1NC(=O)CSc1ccc(-c2ccc3c(c2)OCO3)nn1	76
Cc1cc(C)c(S(=O)(=O)NCCc2ccc3c(c2)CCCN3C)cc1C	67
Cc1cccc(NC(=O)N2CCN(c3ccc4nnc(-c5ccco5)n4n3)CC2)c1C	70
c1c2c(cc3sc(N4CCN(c5nc6cc7c(cc6s5)OCCO7)CC4)nc13)OCCO2	63
COc1ccc2[nH]c(C(=O)NC3CCN(Cc4ccccc4)CC3)cc2c1	56
Cc1ccc(C=Nc2sc(C)c(C)c2C#N)s1	62
SMILES	RMI-FANCM inh
Cc1nc2ccccc2c(=O)n1-c1cccc(NS(=O)(=O)c2cccc([N+](=O)[O-])c2)c1	54
CN1C(=O)c2cccc(NC(=O)c3cccc(Cl)c3)c2C1=O	73
CC(C)N1CCc2c(sc(NC(=O)CN3C(=O)c4ccccc4C3=O)c2C(N)=O)C1	-4*
Cc1onc(-c2ccccc2Cl)c1C(=O)NCC(c1ccc2c(c1)CCN2C)N(C)C (configuration not stated)	65
C=CCN1CCCC1CNC(=O)c1cc2[nH]nnc2cc1OC (configuration not stated)	61
CCc1cccc(NC(=O)CCC2=NS(=O)(=O)c3ccccc3N2)c1	65
CCCN1CCCc2cc(CCNS(=O)(=O)c3ccc(OC)c(F)c3)ccc21	192
CC1CCCCN1C(=O)C12CCC(C)(/C(=N\O)C1)C2(C)C (configuration not stated)	25*
Nc1ncnc(Cl)c1N	17*
CCOC(=O)c1ccc(N2CCOCC2)c(N=Cc2cc(Cl)cc(Cl)c2O)c1	15*
COc1ccc(-c2cc(-c3ccc(C)c(C)c3)nc3sc(C(N)=O)c(N)c23)cc1	123
CCOC(=O)c1cc(C#N)c(SCC(=O)Nc2ccc(C(C)=O)cc2)[nH]c1=O	55
COc1ccc(NC(=O)C2C(=O)CN(c3ccccc3)C2=O)cc1 (configuration not stated)	81
Cc1ccc(S(=O)(=O)N=c2sc3cccc(C)c3n2C)cc1	55
Oc1ccc(-c2[nH]ncc2Oc2ccccc2)c(O)c1O	31*
O=C1N=C(N2CCN(c3ccccc3[N+](=O)[O-])CC2)S/C1=C/c1cccs1	18*
CC(=O)Nc1nnc(-c2ccc3c(c2)OCO3)o1	64
O=C(Nc1ccc(F)c(C(F)(F)F)c1)C1CCN(c2ccc(-c3ccco3)nn2)CC1	68
CCN(CC)c1ccc(C(C)=O)c(O)c1	67
NC(=O)C1CCN(S(=O)(=O)CCCOc2ccc(F)cc2)CC1	60
Fc1ccc(-c2cc3c(SCc4cccc(C(F)(F)F)c4)nccn3n2)cc1	69
O=C(Cc1cc(=O)[nH]c(SCc2ccccc2)n1)N1CCN(c2ncccn2)CC1	75
CC(C)CC(=O)NCCn1ncc2c(N3CCCC3)ncnc21	64
CCCN1CCCc2cc(CCNC(=O)COCC)ccc21	27*
COc1ccc2nc(N(CCCn3ccnc3)C(=O)Cc3ccc(F)cc3)sc2c1	54
SMILES	RMI-FANCM inh
Cc1nc2sc3c(c2c(=O)o1)CCCC3	53
OCCN=Cc1cc(Cl)cc(Cl)c1O	36
O=[N+]([O-])c1cnc(Sc2ccc(C(F)(F)F)cn2)s1	58
CSc1c(C#N)c(-c2cccs2)nn1CC(=O)N/N=C\c1cccs1	52
Cc1cc(S(=O)(=O)N2CCN(c3ccc(-c4cccs4)nn3)CC2)ccc1F	117
COC(=O)C(C)(Cl)Cc1ccc(-c2ccc(CC(C)(Cl)C(=O)OC)c(OC)c2)cc1OC (configuration not stated)	67
ONC=Nc1ncc(C(F)(F)F)cc1Cl	60
COc1ccc(/C=N\N=C2\NC(=O)C(CC(=O)Nc3sc4c(c3C#N)CCCC4)S2)cc1 (configuration not stated)	58
CC(=O)OCC(=O)[C@@]1(O)CCC2C3CCC4=CC(=O)CC[C@]4(C)C3C(=O)C[C@@]21C (some centres not stated)	64
COc1ccc(-c2c3c(nc4sc(C(=O)Nc5ccc(Cl)cc5)c(N)c24)CC(C)(C)CC3=O)cc1	90
CCOc1ccc(-c2noc(-c3ccc(CS(=O)(=O)c4ccc(OC)c(OC)c4)o3)n2)cc1	127
COCCN1CCC(CNS(=O)(=O)c2ccccc2)CC1	69
CC12CCC(C(=O)N3CCC(C(=O)O)CC3)(CC1=O)C2(C)C (configuration not stated)	58
Cc1[nH]c2ccccc2c1C(c1ccco1)c1c(C)[nH]c2ccccc12	135
CCOc1cccc2cc(-c3csc(NC(=O)c4ccc(S(=O)(=O)N5CCCc6ccccc65)cc4)n3)oc12	54
CC(=O)N1CCc2c(sc(N)c2C(N)=O)C1	69
O=C1OC(=O)c2c(Oc3ccccc3)cc3c4c(c(Oc5ccccc5)cc1c24)C(=O)OC3=O	30*
O=C(Nc1ccccc1)c1csc(-c2ccccc2)n1	66
C=CC1=C(C(=O)O)N2C(=O)[C@@H](NC(=O)C(=NO)c3csc(N)n3)[C@H]2SC1	34*
CCNc1nc(SCc2ccc([N+](=O)[O-])cc2)nc2sc3c(c12)CCN(C)C3	-31*
Oc1ccc(C=NCCOCCOCCN=Cc2ccc(O)cc2)cc1	60
Oc1c(C=C2N=c3ccccc3=N2)sc(=S)n1N1CCOCC1	70
O=S(=O)(N/N=C\c1cc(Br)ccc1O)c1ccccc1	59
Cc1ccc(S(=O)(=O)N(CC(O)Cn2c3ccccc3c3ccccc32)CC2CCCO2)cc1 (configuration not stated)	60
